FLuc modulator – qHTS profiling assay for firefly luciferase inhibitor/activator using purifed enzyme and Km concentrations of substrates (counterscreen for miR-21 project); Luciferin 4-monooxygenase (Photinus pyralis), P08659; purified FLuc, Km substrates, luminescence inhibition; Potency, µM (highest dose often 57.5 µM), most hits filed as inhibitors; hit rate 6.9% among 360,000; AID 588342, 2011; note: nearly all actives have a fitted effect of over 55% in size
Target sequence (P08659 whole entry, looked up): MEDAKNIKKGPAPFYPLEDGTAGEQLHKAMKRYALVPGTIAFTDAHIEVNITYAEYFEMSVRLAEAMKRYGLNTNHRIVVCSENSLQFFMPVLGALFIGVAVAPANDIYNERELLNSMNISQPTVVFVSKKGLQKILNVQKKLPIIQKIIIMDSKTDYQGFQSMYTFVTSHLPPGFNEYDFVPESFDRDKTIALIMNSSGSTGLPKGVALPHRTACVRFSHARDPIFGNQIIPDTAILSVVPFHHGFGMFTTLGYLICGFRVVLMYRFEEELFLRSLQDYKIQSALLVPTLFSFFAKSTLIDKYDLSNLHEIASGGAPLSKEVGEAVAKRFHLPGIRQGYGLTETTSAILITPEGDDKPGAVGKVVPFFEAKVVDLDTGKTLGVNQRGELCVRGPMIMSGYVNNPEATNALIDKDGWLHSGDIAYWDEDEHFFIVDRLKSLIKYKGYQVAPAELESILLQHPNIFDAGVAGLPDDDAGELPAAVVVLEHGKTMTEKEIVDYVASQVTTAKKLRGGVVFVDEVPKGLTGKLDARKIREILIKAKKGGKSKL
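Purified P. pyralis luciferase, 10 nM final, with Km-level 10 uM D-luciferin and 10 uM ATP in 50 mM Tris acetate pH 7.5, 10 mM Mg acetate, 0.01% Tween-20, 0.05% BSA; 6-point qHTS titration about 60 µM downward; luminescence read.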
Rab9 promoter act – qHTS Assay for Rab9 Promoter Activators; Huh7 Rab9 promoter-luciferase reporter, luminescence, 24 h; Potency, µM (series often up to 9.22 µM), actives largely listed as activators; hit rate 2.8% among 320,000; note: nearly all actives have a fitted effect of over 60% in size
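Cell-based reporter: Huh7 stable for Rab9 promoter-driven luciferase, plated in reduced-serum medium with 10% FBS at 1500 cells/well, compound-treated 24 h at 37 °C, luminescence read after 10 min reagent.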
SMN2 splice up – qHTS Assay for Enhancers of SMN2 Splice Variant Expression | HEK293 SMN2-luciferase splicing reporter, luminescence, 30-36 h | Potency, µM (series often up to 46.1 µM), usual class: activators | hit rate 2.8% among 210,000; note: nearly all actives have a fitted effect of over 55% in size
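HEK293 cells carry an SMN2 minigene-luciferase reporter in which exon 7 inclusion puts luciferase in frame. Cells were seeded at 2000 cells/well, attached for 10-12 hours, then exposed to compounds for 30-36 hours at 37C before ONE-Glo luminescence.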
KinaseGlo FLuc – Counterscreen for Luciferase (Kinase-Glo TM) Inhibition; Kinase-Glo luciferase, ATP luminescence, 8 min; Potency, µM (highest dose often 38.3 µM), hits mostly inhibitors; AID 1379, 2008; hit rate 0.28% among 200,000; note: nearly all actives have a fitted effect of over 60% in size
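Light output from Kinase-Glo luciferase with luciferin and 10 uM ATP in 50 mM imidazole pH 7.2, KCl, MgCl2, Tween 20, BSA; compound pin-delivered, 8-min ambient incubation, then luminescence read.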
NPC1 prom act – qHTS Assay for NPC1 Promoter Activators; Huh7 NPC1 promoter luciferase reporter, 24 h; hit rate 2.4% among 320,000; Potency, µM (top dose mostly 9.22 µM), actives largely listed as activators; note: nearly all actives have a fitted effect of over 60% in size
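Stable NPC1-promoter luciferase Huh7 line; cpd (DMSO) 24 h, 37 °C, 5% CO2; Amplite luciferase reagent 10 min RT; luminescence readout. qHTS format.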
Of the large screens only hits and unclear results are named; the others gave an inactive call. Rows were chosen to be rich in hits. Some 7.3% of all compounds tested hit in one or more screens of this group. Calls come from the whole dose curve; as a rule, active = well fitted curve in the direction sought with a large enough effect; inconclusive = small, poorly fitted or top-dose-only effect, or another doubt; inactive = no such curve, though single readings can be large; an effect the other way counts as inactive or inconclusive.

O=C(Nc1cccc(Cl)c1)N1Cc2ccccc2Oc2ncccc21	none (no result: Rab9 promoter act, KinaseGlo FLuc, NPC1 prom act)
Cc1cccc(CCNC(=O)c2sc3nc4n(c(=O)c3c2C)CCCC4)c1	FLuc modulator 13µM (no result: Rab9 promoter act, SMN2 splice up, KinaseGlo FLuc, NPC1 prom act)
COCCn1c(/C=C/c2ccccc2)nc2ccccc21	FLuc modulator 1.7µM, Rab9 promoter act 2µM, SMN2 splice up 11µM, KinaseGlo FLuc inconclusive, NPC1 prom act 2.2µM
CCNC(=O)c1ccc(C23CC4CC(CC(C4)C2)C3)o1	FLuc modulator 13µM
Cc1ccc2c(c1)c1c(c(=O)n(-c3cccc(Cl)c3)c(=O)n1CC(=O)NCC1CCCO1)n2C (stereo unspecified)	none (no result: Rab9 promoter act, SMN2 splice up, KinaseGlo FLuc, NPC1 prom act)
Cc1cccc2c1NC(=O)/C2=C\C(=O)c1cccs1	FLuc modulator 4.78µM
Cc1ccc(NC(=O)c2c(C)oc3ccc(O)c(CN4CCCC4)c23)c(C)c1	none (no result: Rab9 promoter act, KinaseGlo FLuc, NPC1 prom act)
O=c1oc(-c2ccco2)nc2sc3c(c12)CCCC3	FLuc modulator 1.5µM, SMN2 splice up 14µM, KinaseGlo FLuc inconclusive
Cc1nnc2sc(SCc3ccccc3)nn2c1=O	none
COc1ccc(NC(=O)c2cc3ccccc3cc2O)cc1	FLuc modulator 0.953µM, Rab9 promoter act 2.24µM, NPC1 prom act 2.24µM (no result: SMN2 splice up, KinaseGlo FLuc)
Cc1cc(C(=O)N/N=C/c2ccc([N+](=O)[O-])cc2)c(C)o1	FLuc modulator 26.9µM
Cc1cccc(OCc2ccc(-c3nc(C#N)c(NCc4cccnc4)o3)o2)c1	none (no result: Rab9 promoter act, SMN2 splice up, KinaseGlo FLuc, NPC1 prom act)
C/C(NC(=O)c1cccs1)=C1\C(=O)C[C@@H]2[C@H]1C2(C)C	FLuc modulator 15µM, Rab9 promoter act inconclusive, NPC1 prom act inconclusive (no result: SMN2 splice up, KinaseGlo FLuc)
COc1cccc(Cc2nc3ccccc3nc2SCC(=O)Nc2cccc(C)c2)c1	none (no result: Rab9 promoter act, SMN2 splice up, KinaseGlo FLuc, NPC1 prom act)
Cc1cc2ccccn2c1C(=O)Nc1cccc(Cl)c1	FLuc modulator 13µM
Nc1ccc(-c2cc(-c3ccc(N)cc3)nc(-c3ccccc3)n2)cc1	none
Fc1ccc(Nc2c(-c3c[nH]c4ccccc34)nc3ccccn23)cc1	SMN2 splice up inconclusive (no result: Rab9 promoter act, KinaseGlo FLuc, NPC1 prom act)
COc1ccc(-c2ccc(-c3nnn(CC(=O)N4CCOCC4)n3)cc2)cc1	FLuc modulator 0.38µM, Rab9 promoter act 2.8µM, SMN2 splice up inconclusive, NPC1 prom act 3.2µM
COc1ccc(-c2cc(C(=O)Nc3c(Cl)cc(Cl)cc3Cl)c3ccccc3n2)cc1OC	none
O=C(CN1C(=O)C2CCCCN2c2ccc(C(=O)N3CCCC3)cc21)NCc1ccccc1F (stereo unspecified)	none (no result: Rab9 promoter act, SMN2 splice up, KinaseGlo FLuc, NPC1 prom act)
Cn1c(N)c(C(=O)c2cc(-c3ccncc3)nc3ccccc23)c(=O)n(C)c1=O	FLuc modulator 24µM
COc1ccc2c(c1)sc1nc(-c3ccccc3)cn12	FLuc modulator 0.034µM, Rab9 promoter act inconclusive, SMN2 splice up 0.4µM, KinaseGlo FLuc 10µM
CC(=O)N(/N=C1\Sc2ccccc2C1=O)c1ccccc1	FLuc modulator inconclusive, SMN2 splice up 14µM
c1ccc(Nc2c(-c3c[nH]c4ccccc34)nc3ccccn23)cc1	FLuc modulator inconclusive, SMN2 splice up 16µM (no result: Rab9 promoter act, KinaseGlo FLuc, NPC1 prom act)
O=C(NCCC1=CCCCC1)c1ccc(F)cc1	FLuc modulator 2.1µM, Rab9 promoter act 0.45µM, SMN2 splice up 7.1µM, NPC1 prom act 0.4µM
CC1(C)Cc2c(sc3nc(-c4cc5ccccc5o4)n(N)c(=O)c23)CO1	FLuc modulator 6µM, Rab9 promoter act 2.8µM, SMN2 splice up 11µM, NPC1 prom act 3.2µM
CC1(C)Cc2nc3sc4c(NCCO)ncnc4c3cc2CS1	FLuc modulator 19µM, Rab9 promoter act inconclusive (no result: SMN2 splice up, KinaseGlo FLuc)
C=Cc1ccc(Cn2c(C(=O)O)c(CNCc3ccccc3)c3ccc(C)cc32)cc1	none (no result: Rab9 promoter act, SMN2 splice up, KinaseGlo FLuc, NPC1 prom act)
CC(c1nccs1)N(C)C(=O)CCc1nnc(-c2ccc(-c3ccccc3)cc2)o1 (stereo unspecified)	FLuc modulator 12µM (no result: SMN2 splice up, KinaseGlo FLuc)
CC(=O)c1ccc(OC(=O)c2cccs2)cc1	FLuc modulator 12µM
COc1ccc2nc3c(nc2c1)C(=O)c1ccccc1-3	none (no result: FLuc modulator, Rab9 promoter act, SMN2 splice up, NPC1 prom act)
COc1ccc(CCn2cc3c(c2-c2ccccc2Br)c(=O)n(C)c(=O)n3C)cc1OC	none (no result: Rab9 promoter act, KinaseGlo FLuc, NPC1 prom act)
CN(C)CCCNC(=O)c1ccc(Cc2nc3ccccc3[nH]2)cc1	none (no result: FLuc modulator, Rab9 promoter act, SMN2 splice up, NPC1 prom act)
Cc1nc(-c2ccc(Cl)cc2)sc1C1(C)CC(c2c(Cl)cccc2Cl)=NO1 (stereo unspecified)	none (no result: SMN2 splice up, KinaseGlo FLuc)

Screens from PubChem.
